Laboratory results published in PubChem BioAssay (EPA / NIEHS).
Values joined by “and” are separate entries in the source; they are usually repeats but may differ in a detail not shown here. Equal values may be shown once. Records with an inconclusive call do not appear. Active and inactive are the calls of the source. The calls were made as follows, unless noted: active = hit-call score of the fitted dose curve at least 0.9, where 1 is the maximum; inconclusive = response in the unintended direction; inactive = score below 0.9.

How the values were obtained:
[1] = TOX21_p53_BLA_p2_viability: Viability Assessment in the Tox21 HCT-116 p53 Agonism Beta-lactamase Assay, Phase 2 (AID 2283591);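 also: compound exposure lasted 16 h at 37 °C; actives lower the ATP signal meaning cytotoxicity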
How it was run: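 HCT-116 p53-bla cells (4000/well) rested 5 h at 37C, then received compounds in DMSO (217-fold dilution) for 16 h at 37C, 5% CO2. After the CCF4 read, CellTiter-Glo was added; ATP luminescence was read after 30 min at room temperature.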

[2] = molecular target: Cellular tumor antigen p53 (Homo sapiens) (UniProt P04637); assay: TOX21_p53_BLA_p2_ratio: Tox21 HCT-116 p53 Agonism Beta-lactamase Assay, Ratio, Phase 2 (AID 2283592)
Sequence of Cellular tumor antigen p53 (Homo sapiens) (P04637 whole entry, looked up): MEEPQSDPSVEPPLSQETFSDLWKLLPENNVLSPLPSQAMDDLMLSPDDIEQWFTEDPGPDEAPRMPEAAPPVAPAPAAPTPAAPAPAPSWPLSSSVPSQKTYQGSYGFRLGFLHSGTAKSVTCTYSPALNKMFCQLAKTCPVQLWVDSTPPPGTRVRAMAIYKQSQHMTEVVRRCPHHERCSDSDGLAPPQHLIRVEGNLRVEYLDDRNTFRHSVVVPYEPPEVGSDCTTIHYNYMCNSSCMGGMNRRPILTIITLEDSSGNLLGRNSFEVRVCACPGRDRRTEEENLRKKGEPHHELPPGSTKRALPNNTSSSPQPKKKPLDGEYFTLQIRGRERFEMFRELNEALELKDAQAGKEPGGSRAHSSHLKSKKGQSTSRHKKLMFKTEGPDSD
How it was run: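 HCT-116 cells with p53-responsive beta-lactamase reporter, 4000 cells/well, preincubated 5 h, then compound in DMSO (217-fold dilution) for 16 h at 37C. CCF4-AM substrate 2 h at room temperature; 460/530 nm emission ratio fitted upward versus DMSO.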

[3] = TOX21_p53_BLA_p3_viability: Viability Assessment in the Tox21 HCT-116 p53 Agonism Beta-lactamase Assay, Phase 3 (AID 2283593);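 also: cells exposed to compound for 16 h before reading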
How it was run: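 HCT-116 cells (4000/well) rested 5 h at 37C, then got DMSO compounds by pin tool (217-fold dilution) for 16 h at 37C, 5% CO2. After the bla read, CellTiter-Glo was added and luminescence read at 30 min, room temperature.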

[4] = molecular target: Cellular tumor antigen p53 (Homo sapiens) (UniProt P04637); assay: TOX21_p53_BLA_p3_ratio: Tox21 HCT-116 p53 Agonism Beta-lactamase Assay, Ratio, Phase 3 (AID 2283596)
How it was run: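 HCT116 p53-bla cells (4000/well) given compound in DMSO (217-fold dilution) after 5 h, incubated 16 h at 37C. CCF4-AM substrate 2 h at room temperature; 460/530 nm emission ratio, gain fitted against DMSO.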

[5] = TOX21_p53_BLA_p4_viability: Viability Assessment in the Tox21 HCT-116 p53 Agonism Beta-lactamase Assay, Phase 4 (AID 2283597);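 also: hits lower the luminescence signal meaning cytotoxicity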
How it was run: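 HCT-116 p53-bla cells, 4000/well, dosed after 5 h attachment and incubated 16 h at 37 °C, 5% CO2. Viability from CellTiter-Glo ATP luminescence after 30 min at room temperature, taken after the beta-lactamase read; loss of signal indicates cytotoxicity.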

[6] = molecular target: Cellular tumor antigen p53 (Homo sapiens) (UniProt P04637); assay: TOX21_p53_BLA_p5_ratio: Tox21 HCT-116 p53 Agonism Beta-lactamase Assay, Ratio, Phase 5 (AID 2283599)
How it was run: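 HCT-116 cells carrying a p53-inducible beta-lactamase reporter were seeded at 4000 cells/well and dosed after 5 h with compound in DMSO (217-fold dilution). After 16 h at 37C, CCF4-AM substrate was added for 2 h, and the 460/530 nm emission ratio was scored as gain-of-signal versus DMSO.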

[7] = TOX21_p53_BLA_p5_viability: Viability Assessment in the Tox21 HCT-116 p53 Agonism Beta-lactamase Assay, Phase 5 (AID 2283600)
How it was run: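 HCT-116 p53 beta-lactamase reporter cells, 4000/well, were exposed to compound (pin transfer, 217-fold dilution) for 16 hours at 37C. Cellular ATP was read by CellTiter-Glo luminescence after 30 min at room temperature.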

[8] = molecular target: Cellular tumor antigen p53 (Homo sapiens) (UniProt P04637); assay: TOX21_p53_BLA_p4_ratio: Tox21 HCT-116 p53 Agonism Beta-lactamase Assay, Ratio, Phase 4 (AID 2283601)
How it was run: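 HCT116 cells carrying an inducible beta-lactamase reporter were plated at 4000 cells/well, rested 5 h, then exposed to compounds in DMSO (217-fold dilution) for 16 h at 37C. CCF4-AM substrate was loaded 2 h at room temperature; 460/530 nm emission ratio scored gain-of-signal versus DMSO.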

[9] = CCTE_Harrill_HTTr_Viability_MCF7: CCTE's 6-hour Cell Viability Assessment for the High-Throughput Transcriptomics (HTTr) Platform, in MCF-7 cells cultured in DMEM + 10% fetal bovine serum, Harrill Lab (AID 2284010; active = hit-call score of the fitted dose curve at least 0.9, where 1 is the maximum; inactive = score below 0.9)
How it was run: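 MCF-7 cells in DMEM + 10% FBS, 384-well, exposed 6 h to an eight-point dilution series. Membrane integrity scored by high-content imaging of propidium iodide exclusion; bidirectional fit versus DMSO.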

[10] = molecular target: THRB (gene 7068) (UniProt P10828); assay: TOX21_TRB_BLA_Antagonist_Followup_ratio: Tox21 Thyroid Hormone Receptor beta Antagonism Beta-lactamase (BLA) Follow-Up Assay, Ratio (AID 2283958)
Sequence of THRB (gene 7068) (P10828 whole entry, looked up, the tested form may be a part): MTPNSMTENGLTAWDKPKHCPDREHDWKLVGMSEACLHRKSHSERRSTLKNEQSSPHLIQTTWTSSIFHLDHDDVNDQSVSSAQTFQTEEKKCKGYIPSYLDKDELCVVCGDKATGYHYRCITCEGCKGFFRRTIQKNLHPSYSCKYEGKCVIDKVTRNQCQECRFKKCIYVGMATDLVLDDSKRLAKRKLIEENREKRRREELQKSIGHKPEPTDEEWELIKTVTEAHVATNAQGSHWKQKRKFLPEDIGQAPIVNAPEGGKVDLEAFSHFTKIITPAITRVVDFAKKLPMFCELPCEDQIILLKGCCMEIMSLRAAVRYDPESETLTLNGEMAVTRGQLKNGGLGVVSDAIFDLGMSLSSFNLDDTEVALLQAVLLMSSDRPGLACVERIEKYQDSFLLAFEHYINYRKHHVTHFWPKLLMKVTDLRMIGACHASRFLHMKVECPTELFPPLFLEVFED
How it was run: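 HEK293T cells with a GAL4-TRb LBD fusion and UAS-bla reporter, 3,000 cells/well in phenol red-free DMEM with 2% charcoal-stripped FBS. Exposed 18 h at 37C to 11 concentrations in triplicate; CCF4 460:530 nm ratio after 2 h, DMSO-referenced.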

[11] = TOX21_TRB_BLA_Antagonist_Followup_viability: Viability Assessment in the Tox21 Thyroid Hormone Receptor beta Antagonism Beta-lactamase (BLA) Follow-Up Assay (AID 2283961)
How it was run: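 HEK293T cells with GAL4-human TRβ LBD and UAS-bla reporter, 3,000 cells/well in 2% charcoal-stripped FBS medium; 11-point concentrations in triplicate, 18 h at 37C. Viability from ATP by CellTiter-Glo luminescence, 30 min RT, same plates.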

[12] = molecular target: THRB (gene 7068) (UniProt P10828); assay: TOX21_TRB_COA_Antagonist_Followup_ratio: Tox21 Thyroid Hormone Receptor beta Antagonism through Coactivator Recruitment Follow-Up Assay, Ratio (AID 2283967)
How it was run: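 Cell-free TR-FRET coactivator recruitment with GST-tagged TRβ LBD (5.0 nM) and fluorescein-labeled SRC-2 peptide (200 nM) detected by terbium anti-GST antibody (2 nM). The 520:495 nm emission ratio was normalized to DMSO (0%) and T3 (100%).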

[13] = molecular target: Retinoic acid receptor RXR-alpha (Homo sapiens) (UniProt P19793); assay: TOX21_TR_RXR_BLA_Antagonist_Followup_ratio: Tox21 Thyroid Hormone Receptor beta Retinoid X Receptor alpha (RXRa) Antagonism Beta-lactamase (BLA) Follow-Up Assay, Ratio (AID 2283972)
Sequence of Retinoic acid receptor RXR-alpha (Homo sapiens) (P19793 whole entry, looked up): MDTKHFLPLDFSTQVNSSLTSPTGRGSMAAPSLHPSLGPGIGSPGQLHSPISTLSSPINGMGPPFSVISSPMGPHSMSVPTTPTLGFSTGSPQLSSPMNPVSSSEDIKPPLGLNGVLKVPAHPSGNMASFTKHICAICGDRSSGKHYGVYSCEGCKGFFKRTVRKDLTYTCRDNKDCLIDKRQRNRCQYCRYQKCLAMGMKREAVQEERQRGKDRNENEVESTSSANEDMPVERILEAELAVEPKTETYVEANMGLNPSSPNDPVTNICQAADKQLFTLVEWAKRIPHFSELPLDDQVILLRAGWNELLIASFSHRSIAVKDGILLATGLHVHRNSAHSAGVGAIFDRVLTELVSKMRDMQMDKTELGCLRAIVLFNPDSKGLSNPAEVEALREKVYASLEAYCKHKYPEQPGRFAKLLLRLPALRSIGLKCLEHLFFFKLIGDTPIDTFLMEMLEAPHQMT
How it was run: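 RXRa-UAS-bla HEK293T cells, 2,500/well in phenol red-free DMEM with 2% charcoal-stripped FBS, 5 h attachment, then compounds (11 concentrations, triplicate) for 16 h at 37C; FRET-B/GCCF4-AM substrate 2 h RT; 460:530 nm ratio, loss of signal vs DMSO.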

[14] = molecular target: Thyroid hormone receptor alpha (Rattus norvegicus) + Thyroid hormone receptor beta (Rattus norvegicus) (UniProt P18113+P63059); assay: TOX21_TR_LUC_GH3_Antagonist_Followup: Tox21 GH3 Thyroid Hormone Receptor Antagonism Luciferase Follow-Up Assay (AID 2283942)
How it was run: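 Rat pituitary GH3 cells with a TRα/TRβ-driven luciferase reporter, 5 h attachment, then 15 concentrations (92 uM to 5nM final) plus 1.0 nM T3 agonist, 24 h at 37C/5% CO2. ONE-Glo luminescence; signal change fitted against DMSO baseline.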

[15] = molecular target: THRA (gene 7067) (UniProt P10827); assay: TOX21_TRA_COA_Antagonist_Followup_ratio: Tox21 Thyroid Hormone Receptor alpha Antagonism through Coactivator Recruitment Follow-Up Assay, Ratio (AID 2283953)
Sequence of THRA (gene 7067) (P10827 whole entry, looked up, the tested form may be a part): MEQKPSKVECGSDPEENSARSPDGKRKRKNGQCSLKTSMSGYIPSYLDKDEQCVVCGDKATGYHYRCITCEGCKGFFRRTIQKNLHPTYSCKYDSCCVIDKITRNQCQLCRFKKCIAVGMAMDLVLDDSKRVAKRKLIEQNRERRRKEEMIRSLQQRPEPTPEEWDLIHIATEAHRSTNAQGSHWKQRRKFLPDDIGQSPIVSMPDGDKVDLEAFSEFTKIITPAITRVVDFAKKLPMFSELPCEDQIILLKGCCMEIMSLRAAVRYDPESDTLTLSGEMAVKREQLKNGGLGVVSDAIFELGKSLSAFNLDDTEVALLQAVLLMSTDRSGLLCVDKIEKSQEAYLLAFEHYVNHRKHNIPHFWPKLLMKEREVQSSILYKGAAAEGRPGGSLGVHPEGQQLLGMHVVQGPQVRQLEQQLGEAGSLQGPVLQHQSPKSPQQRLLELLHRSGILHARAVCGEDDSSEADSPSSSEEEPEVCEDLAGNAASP
How it was run: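 520:495 nm emission ratio (excitation 340 nm) reports fluorescein-SRC-2 peptide recruitment to GST-TRα LBD by TR-FRET with Tb anti-GST antibody. Values were normalized to DMSO (0%) and T3 control wells (100%); loss of signal indicated antagonism.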

Measured: AC50

NNc1nncc2ccccc12
not listed: [10] | [11] | [12] | [13] | [14] | [15]
inactive: all other assays above

CCc1cc(Cl)c(OC)c(C(=O)NC[C@@H]2CCCN2CC)c1O
not listed: [9] | [14] | [15]
inactive: all other assays above

CCCCCCNC(=O)n1cc(F)c(=O)[nH]c1=O
active: [1] 709 nM | [2] 770 nM | [3] 1.26 µM | [4] 2.57 µM | [5] 3.62 µM | [6] 2.87 µM | [7] 1.02 µM | [8] 2.24 µM | [14] 12 µM
inactive: [11] | [12]

CC1(C)[C@@H](O[C@H]2O[C@H](C(=O)O)[C@@H](O)[C@H](O)[C@H]2O[C@@H]2O[C@H](C(=O)O)[C@@H](O)[C@H](O)[C@H]2O)CC[C@]2(C)[C@H]3C(=O)C=C4[C@@H]5C[C@@](C)(C(=O)O)CC[C@]5(C)CC[C@@]4(C)[C@]3(C)CC[C@@H]12
not listed: [10] | [11] | [12] | [13] | [14] | [15]
inactive: all other assays above

O=C(O)c1cccc(-c2noc(-c3ccccc3F)n2)c1
active: [5] 23 µM
not listed: [8] | [9] | [14] | [15]
inactive: all other assays above

COC(=O)Nc1nc2ccc(Sc3ccccc3)cc2[nH]1
active: [2] 99.9 nM and 139 nM | [4] 163 nM and 98.8 nM | [6] 161 nM and 97.3 nM | [8] 122 nM and 96.1 nM | [10] 0.868 µM
not listed: [9] | [14]
inactive: all other assays above

COc1cc2c(Nc3ccc(Br)cc3F)ncnc2cc1OCC1CCN(C)CC1
inactive: [1] | [2] | [3] | [4] | [5] | [6] | [7] | [8]

Cc1c(O)cccc1C(=O)N[C@@H](CSc1ccccc1)[C@H](O)CN1C[C@H]2CCCC[C@H]2C[C@H]1C(=O)NC(C)(C)C
active: [1] 36.3 µM and 18.7 µM | [2] 44.9 µM and 20.2 µM | [3] 21.6 µM and 21.1 µM | [4] 43.8 µM and 38.2 µM | [5] 27.9 µM | [6] 66.8 µM and 35.3 µM | [7] 33.1 µM and 19.5 µM | [8] 46.8 µM and 23.1 µM
